Rows were chosen to be rich in hits. Some 3.4% of all compounds tested hit in one or more screens of this group.
FBW7 activator = FBW7 E3 ligase activators, primary screen, biochemical, AlphaScreen, human. AlphaScreen FBW7–phospho-cyclin E peptide binding, activator screen. normalized activity (activation), % at 26.1 µM. 650,000 compounds, 0.13% hits; in the data active = normalized activity above about 1.9%;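 also: purified mutant Fbw7 with reduced substrate affinity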
MITF primary = MITF inhibitors, primary screen, biochemical, AlphaScreen, human. Microphthalmia-associated transcription factor (Homo sapiens), O75030. AlphaScreen MITF homodimerization, bead proximity signal. inhibition, % at 2.6 µM. 650,000 compounds, 0.91% hits; in the data active = inhibition above about 50%;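 also: 0% = vehicle wells with protein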
Target sequence (O75030 whole entry, looked up): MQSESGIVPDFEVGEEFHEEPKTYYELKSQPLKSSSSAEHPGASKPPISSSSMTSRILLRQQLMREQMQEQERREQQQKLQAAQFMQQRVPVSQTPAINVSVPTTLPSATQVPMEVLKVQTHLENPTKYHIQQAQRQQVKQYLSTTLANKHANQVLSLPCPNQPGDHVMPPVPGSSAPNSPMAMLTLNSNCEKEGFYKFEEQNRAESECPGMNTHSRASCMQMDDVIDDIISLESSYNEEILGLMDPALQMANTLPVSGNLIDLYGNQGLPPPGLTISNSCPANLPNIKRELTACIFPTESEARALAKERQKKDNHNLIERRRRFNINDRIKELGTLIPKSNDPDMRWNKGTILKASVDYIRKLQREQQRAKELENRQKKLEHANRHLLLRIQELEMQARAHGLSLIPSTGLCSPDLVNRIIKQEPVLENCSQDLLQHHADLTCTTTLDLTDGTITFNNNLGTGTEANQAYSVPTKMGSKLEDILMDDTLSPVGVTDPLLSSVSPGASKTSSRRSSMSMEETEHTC
TEAD-YAP inh = TEAD-YAP interaction inhibition, primary screen, TEAD-YAP interaction inhibitor project, luminescence, HEK-TIYL cells; TEAD-Gal4/YAP UAS-luciferase luminescence; inhibition, % at 9.12 µM; 640,000 compounds, 1.4% hits; in the data active = inhibition above about 32%;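 also: 0% = median of test compound wells and 100% = reference inhibitor wells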
GPR151 activ = activators of human GPR151, primary screen, cell-based, PathHunter beta-arrestin, luminescence; AID 1508602, 2020; G-protein coupled receptor 151 (Homo sapiens), Q8TDV0; 650,000 compounds, 1% hits; activation, % at 11.2 µM; PathHunter beta-arrestin GPR151 cells; in the data active = activation above about 4.9%;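 also: 0% = median of compound wells and 100% = cells with positive control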
MITF confirm = MITF inhibitors, retest of hits, confirmation, biochemical, AlphaScreen, triplicate | 4,700 compounds, 16% hits | AID 1259372, 2018 | AlphaScreen MITF homodimerization, biotin/His-MITF beads | inhibition, % at 2.6 µM | shares compounds with MITF primary;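 active = inhibition above a cutoff derived from the DMSO control wells, cut at about 28% in these data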;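 also: 0% = MITF dimer wells with DMSO only; inhibitors lower the bead chemiluminescence by keeping MITF from dimerizing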
AlphaScreen intf2 = AlphaScreen optical interference compounds, counter-screen for MITF inhibitor project, biochemical, triplicate; shares compounds with MITF primary; LysRS AlphaScreen counterscreen, signal interference; inhibition, % at 2.6 µM; 4,700 compounds, 7.6% hits; AID 1259376, 2018;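 active = inhibition above a cutoff derived from the DMSO control wells, cut at about 30% in these data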
An asterisk follows results filed as active.

`COc1ccc(CN2CCC(N3CC(C)OC(C)C3)CC2)cc1` (stereo not drawn) gave FBW7 activator 0, MITF primary 87*, TEAD-YAP inh 1, GPR151 activ -1, MITF confirm -4 and AlphaScreen intf2 0.
`Cc1ccc([N+](=O)[O-])c(C2=N/C(=C\c3cccc(Cl)c3Cl)C(=O)O2)c1` gave FBW7 activator 0, MITF primary 11, TEAD-YAP inh -3 and GPR151 activ -1.
For CCOC(=O)C1=C(C)OC(N)=C(C#N)C1c1cccs1 (stereo not drawn) the results were FBW7 activator 0, MITF primary 6, TEAD-YAP inh -3 and GPR151 activ -2.
Screening Cc1cc(-c2ccccc2)n(-c2cc(Nc3cccc(F)c3)ncn2)n1 returned FBW7 activator 0, MITF primary 1, TEAD-YAP inh -10 and GPR151 activ 2.
Screening COc1ccc(C2C(C#N)=C(N)OC3=C2C(=O)CC(C)(C)C3)c2ccccc12 (stereo not drawn) returned FBW7 activator 0, MITF primary 70*, TEAD-YAP inh 5, GPR151 activ 0, MITF confirm 8 and AlphaScreen intf2 12.
Screening COc1cccc(CN2CCN(Cc3cc(OC)c(OC)c(OC)c3)CC2)c1OC returned FBW7 activator 0, MITF primary 62*, TEAD-YAP inh 4, GPR151 activ -1, MITF confirm -12 and AlphaScreen intf2 -2.
Cc1ccc([N+](=O)[O-])cc1N1C(=O)C2CC=C(Cl)CC2C1=O (stereo not drawn) was read as FBW7 activator 0, MITF primary -6, TEAD-YAP inh -2 and GPR151 activ 0.
Screening Cc1ccc(S(=O)(=O)N2CCCC2NC(=O)Nc2cc(Cl)ccc2Cl)cc1 (stereo not drawn) returned FBW7 activator 1, MITF primary 8, TEAD-YAP inh -4 and GPR151 activ 0.
For CC1=NN(c2ccc3cccc(O)c3n2)C(=O)C1 the results were FBW7 activator 0, MITF primary 90*, TEAD-YAP inh 7, GPR151 activ 2, MITF confirm 115* and AlphaScreen intf2 101*.
For O=C(CNCCCN1CCOCC1)Nc1ccc(N2CCCCCC2)cc1 the results were FBW7 activator 0, MITF primary 75*, TEAD-YAP inh -3, GPR151 activ -1, MITF confirm 5 and AlphaScreen intf2 25.
Screening CC(NS(=O)(=O)c1cccc2nsnc12)C(=O)OCC(=O)c1ccc(Cl)cc1 (stereo not drawn) returned FBW7 activator 0, MITF primary 10, TEAD-YAP inh 5 and GPR151 activ 1.
Cc1nc(-c2ccc(NC(=O)c3cc4cc(Br)cc(Br)c4oc3=O)cc2)cs1 was read as FBW7 activator 1, MITF primary 0, TEAD-YAP inh 4 and GPR151 activ 0.
c1ccc(COc2ccc(OCCn3ccnc3)cc2)cc1 was read as FBW7 activator 0, MITF primary 81*, TEAD-YAP inh -45, GPR151 activ 1, MITF confirm 7 and AlphaScreen intf2 2.
CCCOc1ccc(/C(O)=C2/C(=O)C(=O)N(CCN(C)C)C2c2ccc(F)cc2)c(C)c1 (stereo not drawn) was read as FBW7 activator 1, MITF primary 11, TEAD-YAP inh 9 and GPR151 activ -1.
c1ccc(C2CCC(N3CCN(Cc4ccccn4)CC3)CC2)cc1 (stereo not drawn) was read as FBW7 activator 0, MITF primary 68*, TEAD-YAP inh -1, GPR151 activ -2, MITF confirm 9 and AlphaScreen intf2 12.
CC(=O)c1cccc(NC(=S)NCCn2cc(Cl)cn2)c1 was read as FBW7 activator 0, MITF primary 68*, TEAD-YAP inh 2, GPR151 activ 1, MITF confirm 13 and AlphaScreen intf2 9.
Screening CCC(C)NC(=O)c1ccc(C)cc1C (stereo not drawn) returned FBW7 activator 0, MITF primary -6, TEAD-YAP inh -2 and GPR151 activ -1.
`C=CCn1c(=NC(=O)CC)sc2cc(OCC)ccc21` gave FBW7 activator 0, MITF primary -10, TEAD-YAP inh -8 and GPR151 activ 2.
For Cc1ccc(-c2noc(=O)n2CC(=O)N2CCCC2)cc1 the results were FBW7 activator 0, MITF primary -3, TEAD-YAP inh 10 and GPR151 activ 0.
For O=[N+]([O-])c1cccc(CN2CCN(S(=O)(=O)c3ccc4ccccc4c3)CC2)c1 the results were FBW7 activator 0, MITF primary 62*, TEAD-YAP inh -2, GPR151 activ 0, MITF confirm 14 and AlphaScreen intf2 24.
Screening CCN1CCN(CCOc2ccc(C#N)cc2)CC1 returned FBW7 activator 0, MITF primary 54*, TEAD-YAP inh 9, GPR151 activ 0, MITF confirm 6 and AlphaScreen intf2 8.
For COc1ccc(/C=C/C(=O)C(C)(C)O)cc1 the results were FBW7 activator 0, MITF primary 58*, TEAD-YAP inh -7, GPR151 activ 2, MITF confirm -4 and AlphaScreen intf2 6.
For Fc1ccc(C2CCN(Cc3cccnc3)CC2)cc1 the results were FBW7 activator 0, MITF primary 53*, TEAD-YAP inh -2, GPR151 activ 0, MITF confirm 4 and AlphaScreen intf2 9.
COCCCNC(=O)CCCn1c2ccccc2c2cn[nH]c(=O)c21 was read as FBW7 activator 0, MITF primary -3, TEAD-YAP inh 0 and GPR151 activ 1.
CC(C)(C)c1ccc(S(=O)(=O)NCc2ccc(C(=O)NCCc3ccccc3)cc2)cc1 was read as FBW7 activator 0, MITF primary 8, TEAD-YAP inh -16 and GPR151 activ 1.
`COc1ccc(NC(=O)c2sc3nc4ccc(C)cc4cc3c2N)cc1OC` gave FBW7 activator 0, MITF primary 65*, TEAD-YAP inh -6, GPR151 activ 0, MITF confirm 7 and AlphaScreen intf2 21.
Clc1ccccc1-c1cc2ccccn2c1 was read as FBW7 activator 0, MITF primary 9, TEAD-YAP inh 5 and GPR151 activ -1.
For C=CCNCCOCCOc1cc(C)cc(C(C)C)c1 the results were FBW7 activator 0, MITF primary 64*, TEAD-YAP inh 0, GPR151 activ 2, MITF confirm 11 and AlphaScreen intf2 19.
For CCOC(=O)C1=C(O)/C(=C\c2ccccc2)N=C1C the results were FBW7 activator 0, MITF primary -3, TEAD-YAP inh 2 and GPR151 activ -1.
`c1cc(CN2CCN(Cc3ccc4c(c3)OCO4)CC2)co1` gave FBW7 activator 0, MITF primary 66*, TEAD-YAP inh -3, GPR151 activ -1, MITF confirm 1 and AlphaScreen intf2 9.
